Assay outcomes (PubChem BioAssay)
TEAD-YAP block: TEAD-YAP interaction inhibition. HEK-TIYL cells, TEAD-Gal4/YAP UAS-luciferase luminescence. inhibition, % at 9.12 µM. 640,000 tested, 1.4% active. AID 1259422; in the data active means inhibition above about 32%
FBW7 activator: activators of human E3 ligase FBW7 | Q969H0 | AlphaScreen FBW7–phospho-cyclin E peptide binding, activator screen | normalized activity (activation), % at 26.1 µM | 650,000 tested, 0.13% active | AID 1259310; in the data active means normalized activity above about 1.9%;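 further: purified mutant Fbw7 with reduced substrate affinity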
GPR151 activ: activates the human receptor GPR151; PathHunter beta-arrestin GPR151 cells, luminescence; 650,000 tested, 1% active; Q8TDV0; activation, % at 11.2 µM; in the data active means activation above about 4.9%
Target sequence (Q8TDV0 whole entry, looked up): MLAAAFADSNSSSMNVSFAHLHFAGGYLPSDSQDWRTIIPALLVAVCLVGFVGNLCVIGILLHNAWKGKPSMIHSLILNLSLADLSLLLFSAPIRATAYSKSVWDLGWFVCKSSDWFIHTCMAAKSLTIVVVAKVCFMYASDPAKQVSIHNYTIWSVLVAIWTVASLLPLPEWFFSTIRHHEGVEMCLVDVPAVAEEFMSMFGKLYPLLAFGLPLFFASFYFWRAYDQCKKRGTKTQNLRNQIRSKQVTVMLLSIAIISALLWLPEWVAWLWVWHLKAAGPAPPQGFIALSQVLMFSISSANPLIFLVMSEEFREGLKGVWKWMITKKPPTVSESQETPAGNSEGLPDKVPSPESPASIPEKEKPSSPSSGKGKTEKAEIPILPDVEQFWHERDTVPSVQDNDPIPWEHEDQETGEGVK
MITF primary: inhibitors of human MITF. O75030. AlphaScreen MITF homodimerization, bead proximity signal. inhibition, % at 2.6 µM. 650,000 tested, 0.91% active. AID 1259374; in the data active means inhibition above about 50%
GPR151 conf act: confirmation of human GPR151 activators; 6,700 tested, under 10 active; shares compounds with GPR151 activ; activation, % at 11.2 µM; GPR151 PathHunter beta-arrestin cells, luminescence, 90 min; % of EA-reagent control over plate median;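 active means mean percent activation across replicates above the confirmation screen cutoff of 4.91%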
GPR119 ag: GPR119 activation, counter-screen for GPR151 activators. shares compounds with GPR151 activ. 6,700 tested, 0.3% active. GPR119 PathHunter beta-arrestin cells, luminescence, 90 min; 0 = compound-well median, 100 = enzyme-acceptor control. activation, % at 11.2 µM;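 active means mean percent activation in the counterscreen above 29.09%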;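 further: counterscreen on off-target GPR119 to flag nonselective hits from the GPR151 activator screen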
Each line names hits and unclear results; the compound was inactive in the other large screens (follow-up assays come after a bar, where shown). Hits are enriched below; roughly 3.5% of the tested compounds scored in any of these assays.

Cc1ccc(C)c(Cc2c(C)nc3c(C(=O)NC4CCCCCCC4)cnn3c2C)c1	none
O=C(Nc1ccc2oc(-c3cccc4c(Br)cccc34)nc2c1)c1cc([N+](=O)[O-])ccc1Cl	none
O=C(O)C(Oc1ccccc1-n1cccc1)c1ccccc1 (stereo not given)	GPR151 activ 6.4 | GPR151 conf act inactive | GPR119 ag inactive
O=C(O)CCCCCn1c(SCC(=O)c2ccccc2)nc2ccsc2c1=O	GPR151 activ 6.5 | GPR151 conf act inactive | GPR119 ag inactive
COc1ccc(OC/C(O)=C(\C#N)c2nc3ccccc3[nH]2)cc1	none
Cc1oc(-c2ccc(Cl)cc2)nc1CS(=O)CC(=O)NC1CCCCC1 (stereo not given)	GPR151 activ 8.3 | GPR151 conf act inactive | GPR119 ag inactive
Cc1nc(N2CCOCC2)c2oc3ccccc3c2n1	GPR151 activ 7.4 | GPR151 conf act inactive | GPR119 ag inactive
CC(C)(C)NC(=O)COc1ccccc1[N+](=O)[O-]	none
CC(=O)Nc1ccc(NC(=O)CSc2nnc(-c3ccncc3)n2N)cc1	GPR151 activ 5.5 | GPR151 conf act inactive | GPR119 ag inactive
COc1cc(-c2nc(Nc3ccc(OCc4ccccc4)cc3)c3ccccc3n2)cc(OC)c1OC	none
COc1cccc(CN2CCN(C(=O)CCC3(C)CCC(=O)N3)CC2=O)c1 (stereo not given)	GPR151 activ 7.8 | GPR151 conf act inactive | GPR119 ag inactive
Cn1c(CNc2nc3ccccc3n2CCN2CCOCC2)nc2ccccc21	none
COc1ccccc1N1CCN(C2CCCN(C(=O)c3c(C)cc(C)[nH]c3=O)C2)CC1 (stereo not given)	none
N#Cc1ccc(C(=O)Nc2ccccc2N2CCCC2)c(F)c1	GPR151 activ 13.8 | GPR151 conf act inactive | GPR119 ag inactive
CCn1c2ccccc2n2c(=O)n(CC(=O)NC3CCCC3)nc12	none
O=C1NC(c2ccc(Cl)cc2Cl)Oc2ccccc21 (stereo not given)	GPR151 activ 8.9 | GPR151 conf act inactive | GPR119 ag inactive
COc1ccc(-c2nc(NCCc3ccc(O)cc3)nc(OC)n2)cn1	GPR151 activ 5.9 | GPR151 conf act inactive | GPR119 ag inactive
CC[C@@H]1NC(=O)[C@H]2CN(C(=O)c3cccc(Cl)c3)CCN2C1=O	GPR151 activ 12.7 | GPR151 conf act inactive | GPR119 ag inactive
O=C(NCCN1CCOCC1)C(Cc1ccccc1)NS(=O)(=O)c1ccc(Br)cc1 (stereo not given)	none
CC(C)N(Cc1nc(-c2ccccc2)no1)S(=O)(=O)c1ccc(Cl)cc1	none
COCCNC(=O)c1ccc(CNC(=O)c2ccc3c(c2)OCO3)cc1	none
O=C(Nc1ccc2oc(=O)ccc2c1)c1ccc([N+](=O)[O-])cc1Cl	GPR151 activ 9.0 | GPR151 conf act inactive | GPR119 ag inactive
CC(=O)c1cccc(S(=O)(=O)NCC(c2ccco2)N2CCCCC2)c1 (stereo not given)	GPR151 activ 7.0 | GPR151 conf act inactive | GPR119 ag inactive
CCOC(=O)c1nn(CCO)c2c1CN(Cc1ccc(OC)cc1)CC2	none
NS(=O)(=O)c1ccccc1NC(=O)c1c(O)c2cccc3c2n(c1=O)CC3	GPR151 activ 5.2 | GPR151 conf act inactive | GPR119 ag inactive
CSc1nsc(SC)c1C(=O)N1CCN(S(=O)(=O)c2ccc(C)cc2)C1C (stereo not given)	GPR151 activ 5.0 | GPR151 conf act inactive | GPR119 ag inactive
O=C(Cc1ccccc1)Nc1cnn(-c2cccc(C(=O)Nc3cccc(CN4CCOCC4)c3)c2)c1	GPR151 activ 5.2 | GPR151 conf act inactive | GPR119 ag inactive
COc1ccc(-c2cc(O)c3c(C)oc(C)c3c(=O)c2)cc1	none
Cc1nc(N2CCCCC2)c2c(C)c(C(=O)N3CCN(c4ccccc4)CC3)sc2n1	GPR151 activ 5.3 | GPR151 conf act inactive | GPR119 ag inactive
CCOC(=O)c1c(NC(=O)COc2c(F)c(F)cc(F)c2F)sc2c1CCCC2	GPR151 activ 5.0 | GPR151 conf act inactive | GPR119 ag inactive
COc1ccc(N2CCN(S(=O)(=O)c3ccccc3C(F)(F)F)CC2)cc1	GPR151 activ 5.1 | GPR151 conf act inactive | GPR119 ag inactive
Cc1ccc(N(CC(=O)Nc2cccc(Cl)c2C)S(C)(=O)=O)cc1C	GPR151 activ 5.3 | GPR151 conf act inactive | GPR119 ag inactive
COc1cc(OC)c(NS(=O)(=O)c2cc3c(cc2C)N(C)CCO3)cc1Cl	none
CC(=O)Nc1nc2c(c3c1c(=O)oc1ccccc13)CC(C(C)(C)C)CC2 (stereo not given)	none
COc1ccc(CN2CCCC(C(=O)NN)C2)cc1 (stereo not given)	none
COc1ccc(-c2nc(SCC(=O)Nc3ccc4ccccc4c3)n[nH]2)cc1	none
Cn1c(=O)c2c(nc(N3CCCCCC3)n2CCc2ccccc2)n(C)c1=O	GPR151 activ 5.0 | GPR151 conf act inactive | GPR119 ag inactive
Cc1ccc2c(Cl)c(C(=O)Nc3ccccc3C)sc2c1	none
CCOc1cc(NC(=O)C2CCCO2)c(OCC)cc1NC(C)=O (stereo not given)	GPR151 activ 14.6 | GPR151 conf act inactive | GPR119 ag inactive
CC(C)(C)c1ccc(OCC(=O)O/N=C(\N)c2ccc([N+](=O)[O-])cc2)cc1	none
Cc1cccc(C(C)(C)C)c1OCCOCCN1CCOCC1	none
COc1ccccc1NS(=O)(=O)c1cccc(C(F)(F)F)c1	GPR151 activ 6.8 | GPR151 conf act inactive | GPR119 ag inactive
O=[N+]([O-])c1ccc(/C=N/Nc2nc3ccccc3o2)cc1	none
CCCCC(CC(=O)OCC)NC(=O)CCc1nnc(CCc2ccccc2OC)o1 (stereo not given)	none
Cc1c(C(=O)c2ccc(Br)cc2)c(=O)n(C)c(=O)n1C	GPR151 activ 5.8 | GPR151 conf act inactive | GPR119 ag inactive
O=C1OC2(CCCC2)OC(=O)C1=Cc1ccc(-c2ccc([N+](=O)[O-])cc2)o1	none
C=CCOC(=O)C1=C(C)NC(C)=C(C(=O)OCC=C)C1c1cn(-c2ccccc2)nc1-c1ccc(Br)cc1	GPR151 activ 5.0 | GPR151 conf act inactive | GPR119 ag inactive
Cc1cc(NCc2cccc(C(F)(F)F)c2)nc(Nc2ccc(C(F)(F)F)cc2)n1	none
COc1cccc(N2C(=O)/C(=C/c3cc4c(cc3[N+](=O)[O-])OCO4)C(=O)NC2=S)c1	none
CCCCCc1ccc(-c2ccc(C(=O)Nc3ccc(CCCC)cc3)cc2)nc1	none
O=C(Nc1cc(-c2cccs2)nn1CCO)C1c2ccccc2Oc2ccccc21	GPR151 activ 8.0 | GPR151 conf act inactive | GPR119 ag inactive
CC1CC(C)CN(c2ccc(N3C(=O)CC(C)C3=O)cc2[N+](=O)[O-])C1 (stereo not given)	GPR151 activ 6.5 | GPR151 conf act inactive | GPR119 ag inactive
CCOc1ccc(C(=O)NCCn2cc(SC(=N)N)c3ccccc32)cc1	GPR151 activ 5.0 | GPR151 conf act inactive | GPR119 ag inactive
COc1cccc(/C=N/NC(=O)c2ccc(-n3c(C)ccc3C)cc2O)c1O	GPR151 activ 5.4, MITF primary 64 | GPR151 conf act inactive | GPR119 ag inactive
C=CCN1C(=O)/C(=C/c2ccc(Cl)cc2)C(=O)NC1=S	GPR151 activ 15.9 | GPR151 conf act inactive | GPR119 ag inactive
O=C1CCCN1CCn1cnc2c(Nc3ccccc3)nc(Nc3ccncn3)nc21	none
CC(Oc1ccc2c(c1)OCO2)C(=O)NNC(=O)Nc1cccc(Cl)c1Cl (stereo not given)	none
